Measured values published in PubChem BioAssay (Tox21).
Results filed as inconclusive are left out. Activity calls are given as the source filed them. Unless noted, calls come from the whole dose curve; as a rule, active = well fitted curve in the direction sought with a large enough effect in the repeat runs; inconclusive = weak or mixed curves; inactive = no such curve, though single readings can be large; an effect the other way counts as inactive or inconclusive.

How the values were obtained:
[1] = qHTS assay for small molecules that induce genotoxicity in human embryonic kidney cells expressing luciferase-tagged ATAD5 (AID 651632); note: nearly all actives have a fitted effect of over 15% in size; note: potency is the fitted concentration of half-maximal effect
Summary of the method: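 A rise in luciferase signal from ATAD5-tagged HEK293T cells marks genetic stress. Cells were exposed to compounds for 16 hr at 37C, 5% CO2, then luciferase was quantified after a 30 min room-temperature incubation with Amplite.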

[2] = qHTS assay for small molecules that induce genotoxicity in human embryonic kidney cells expressing luciferase-tagged ATAD5 - cell viability (AID 651634; calls by dose curve; note: nearly all actives have a fitted effect of over 25% in size; note: potency is the fitted concentration of half-maximal effect)
Summary of the method: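 Cytotoxicity counter-readout: after 15.5 hr compound treatment at 37C, live-cell protease activity in ATAD5-luciferase HEK293T cells measured by CellTiter-Fluor fluorescence, 30 min development at 37C.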

[3] = qHTS assay to test for compound auto fluorescence at 590 nm (red) in HepG2 cells (AID 720674)
Summary of the method: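 Fluorescence at 590 nm emission following 540 nm excitation was recorded from HepG2 wells one hour after compound transfer, with DMSO-only wells as vehicle and Rose Bengal sodium equivalency as the scale.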

[4] = qHTS assay to test for compound auto fluorescence at 535 nm (green) in HepG2 cells (AID 720675)
[5] = qHTS assay to test for compound auto fluorescence at 460 nm (blue) in HEK293 cells (AID 720678); note: potency is the fitted concentration of half-maximal effect
Summary of the method: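 Cells were seeded and left to adhere for 4-5 hr at 37C. Compounds were then pin-transferred. After an overnight incubation at 37C under 5% CO2, intrinsic fluorescence at 405/460 nm was measured and referenced to triamterene.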

[6] = qHTS assay to test for compound auto fluorescence at 535 nm (green) in HEK293 cells (AID 720680)
[7] = qHTS assay to test for compound auto fluorescence at 460 nm (blue) in HEK293 cell free culture (AID 720681); note: potency is the fitted concentration of half-maximal effect
Summary of the method: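 Compounds were added to cell-free DMEM with 10% FBS and fluorescence read directly. The blue channel used 405 nm excitation and 460 nm emission, with triamterene as the reference fluorophore.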

[8] = qHTS assay to test for compound auto fluorescence at 535 nm (green) in HEK293 cell free culture (AID 720682)
Summary of the method: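 Steps: dispense DMEM/10% FBS into empty wells; pin in compound or DMSO; measure fluorescence at 485/535 nm. Values are fluorescein equivalents.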

[9] = qHTS assay to test for compound auto fluorescence at 590 nm (red) in HEK293 cell free culture (AID 720683)
Summary of the method: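 Cell-free wells of DMEM with 10% FBS received compound, and intrinsic fluorescence was read at excitation/emission 540/590 nm. Values expressed as equivalence to Rose Bengal sodium.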

[10] = qHTS assay to test for compound auto fluorescence at 590 nm (red) in HepG2 cell free culture (AID 720684)
Summary of the method: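 Rose Bengal sodium served as the reference for red signal. Test compounds were dispensed into serum-containing MEM (10% FBS) without cells, and plates were read at 540/590 nm.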

[11] = qHTS assay to test for compound auto fluorescence at 535 nm (green) in HepG2 cell free culture (AID 720686)
[12] = qHTS assay to test for compound auto fluorescence at 460 nm (blue) in HepG2 cells (AID 720687); note: potency is the fitted concentration of half-maximal effect
Summary of the method: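 HepG2 cells in MEM with 10% FBS, attached overnight at 37 C, were exposed to compound or DMSO for 1 hr at 37 C, 5% CO2. Blue fluorescence was read at 405/460 nm, with triamterene as reference fluorophore.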

[13] = qHTS assay for small molecule disruptors of the mitochondrial membrane potential - cell viability (AID 720634; calls by dose curve; note: nearly all actives have a fitted effect of over 20% in size; note: potency is the fitted concentration of half-maximal effect)
Summary of the method: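 Cytotoxicity was quantified from ATP content by CellTiter-Glo luminescence in the same wells as the MMP dye read-out. HepG2 (2,000 cells/well) were plated overnight and exposed to compounds for 1 hr at 37 C.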

[14] = qHTS assay for small molecule disruptors of the mitochondrial membrane potential (AID 720635); note: potency is the fitted concentration of half-maximal effect
Summary of the method: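 HepG2 cells exposed to compound 1 hr at 37C, then Mito-MPS dye 30 min. Ratio read of aggregate (540/590 nm) versus monomer (490/535 nm) fluorescence.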

[15] = qHTS assay to test for compound auto fluorescence at 590 nm (red) in HEK293 cells (AID 720679)
Summary of the method: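 Each well held 2,000 HEK293 cells in medium containing 10% dialyzed FBS. Following 4-5 hr attachment at 37C, 23 nL test compound or DMSO was added; plates sat overnight, and red fluorescence (540/590nm) was recorded.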

[16] = qHTS assay to test for compound auto fluorescence at 460 nm (blue) in HepG2 cell free culture (AID 720685); note: potency is the fitted concentration of half-maximal effect
Summary of the method: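 Cell-free plates of MEM plus 10% FBS received 23 nL compound or DMSO vehicle; blue-channel (405/460 nm) intensity scored against triamterene as reference fluorophore.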

[17] = target: Glucocorticoid receptor (Homo sapiens) (UniProt P04150); assay: qHTS assay to identify small molecule agonists of the glucocorticoid receptor (GR) signaling pathway (AID 720691; active = well fitted activation curve with a large enough effect in the signal ratio in the repeat runs, not every such curve was filed as active; the % refers to the signal ratio); settings: GR-bla HeLa, beta-lactamase reporter ratio, 18 h; activation: at 62.4 µM (top of the series)
Summary of the method: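 Agonist-mode qHTS in HeLa cells stably expressing a glucocorticoid-response-element beta-lactamase reporter. Fluorescence intensity read with FRET substrate (2 h, room temperature) after 18 h compound treatment at 37 C.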

[18] = target: Glucocorticoid receptor (Homo sapiens) (UniProt P04150); assay: qHTS assay to identify small molecule antagonists of the glucocorticoid receptor (GR) signaling pathway (AID 720692; active = well fitted inhibition curve with a large enough effect in the signal ratio in the repeat runs, not every such curve was filed as active; the % refers to the signal ratio)
Summary of the method: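 Inhibition of dexamethasone-driven (5 nM final) beta-lactamase expression was measured in GRE-reporter HeLa cells over 18 h at 37C. Fluorescence was read after 2 h with the B/G FRET substrate at room temperature.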

[19] = qHTS assay for small molecule agonists of the p53 signaling pathway - cell viability (AID 651633; calls by dose curve; note: nearly all actives have a fitted effect of over 30% in size; note: potency is the fitted concentration of half-maximal effect)
Summary of the method: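 p53RE-bla cells were treated with compound for 16 hours at 37 C. Cytotoxicity was then measured as CellTiter-Glo luminescence after 30 min at room temperature.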

Measured: Potency
Tags give direction and shape of the fitted curve or compound fluorescence and quenching.

Sequence of Glucocorticoid receptor (Homo sapiens) (P04150 whole entry, looked up): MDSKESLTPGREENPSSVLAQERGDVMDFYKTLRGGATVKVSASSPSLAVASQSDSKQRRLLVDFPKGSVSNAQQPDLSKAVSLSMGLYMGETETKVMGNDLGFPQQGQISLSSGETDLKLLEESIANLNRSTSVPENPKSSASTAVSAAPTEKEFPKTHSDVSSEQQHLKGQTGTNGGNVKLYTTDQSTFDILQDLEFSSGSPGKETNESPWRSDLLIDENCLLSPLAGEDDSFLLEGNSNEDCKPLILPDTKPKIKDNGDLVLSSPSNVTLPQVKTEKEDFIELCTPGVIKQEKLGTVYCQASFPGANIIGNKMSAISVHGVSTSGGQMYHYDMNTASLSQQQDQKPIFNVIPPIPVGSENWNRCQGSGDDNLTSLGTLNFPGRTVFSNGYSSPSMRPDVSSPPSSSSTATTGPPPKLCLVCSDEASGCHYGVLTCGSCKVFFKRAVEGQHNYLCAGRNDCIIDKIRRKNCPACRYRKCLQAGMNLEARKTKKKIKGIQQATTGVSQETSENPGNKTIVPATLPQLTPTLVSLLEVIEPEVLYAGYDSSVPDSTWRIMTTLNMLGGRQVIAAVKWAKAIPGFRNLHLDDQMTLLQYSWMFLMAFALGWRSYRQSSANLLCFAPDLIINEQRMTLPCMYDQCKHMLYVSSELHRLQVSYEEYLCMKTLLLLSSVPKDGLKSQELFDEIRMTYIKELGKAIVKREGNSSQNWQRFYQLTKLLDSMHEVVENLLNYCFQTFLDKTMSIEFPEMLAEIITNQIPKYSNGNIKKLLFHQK

CCOC(=O)c1nc(C(Cl)(Cl)Cl)n(-c2ccc(Cl)cc2Cl)n1
inactive: [1] | [2] | [3] | [4] | [5] | [6] | [7] | [8] | [9] | [10] | [11] | [12]

CC(C)(C)NC(=O)[C@@H]1C[C@@H]2CCCC[C@@H]2CN1C[C@@H](O)[C@H](Cc1ccccc1)NC(=O)[C@H](CC(N)=O)NC(=O)c1ccc2ccccc2n1
inactive: [1] | [13] | [3] | [4] | [5] | [15] | [6] | [7] | [8] | [9] | [10] | [16] | [11] | [12]
active: [14] 43.8 µM

CN(C/C=C/C#CC(C)(C)C)Cc1cccc2ccccc12
inactive: [1] | [2] | [13] | [14] | [3] | [4] | [5] | [15] | [6] | [7] | [8] | [9] | [10] | [16] | [11] | [12] | [17] | [18]

CC(C)(C)c1ccc(C(=O)CCCN2CCC(OC(c3ccccc3)c3ccccc3)CC2)cc1
inactive: [2] | [13] | [3] | [4] | [5] | [15] | [6] | [7] | [9] | [10] | [16] | [11] | [12]
active: [19] 21.1 µM

OCCN(CCO)c1nc(N2CCCCC2)c2nc(N(CCO)CCO)nc(N3CCCCC3)c2n1
active: [5] 12.6 µM [fluorescent] | [7] 12.6 µM | [16] 12.6 µM [fluorescent] | [12] 12.6 µM [fluorescent]
inactive: [1] | [13] | [3] | [4] | [15] | [6] | [8] | [9] | [10] | [11]

O=CC=C(c1ccccc1)c1ccccc1
active: [14] 30.9 µM
inactive: [1] | [2] | [3] | [4] | [5] | [15] | [6] | [7] | [8] | [9] | [10] | [16] | [11]

CCCCCCCCCCCC(=O)NCCCN(C)C
active: [19] 27.3 µM
inactive: [3] | [4] | [5] | [15] | [6] | [7] | [8] | [9] | [10] | [16] | [11] | [12]

Nc1ccc2cc(S(=O)(=O)O)cc(O)c2c1N=Nc1ccccc1C(F)(F)F
inactive: [1] | [13] | [3] | [4] | [5] | [15] | [6] | [7] | [8] | [9] | [10] | [16] | [11] | [17] | [18]

O=Cc1cc(O)ccc1Br
active: [14] 62 µM
inactive: [1] | [2] | [13] | [3] | [4] | [5] | [6] | [7] | [8] | [9] | [10] | [16] | [11] | [17]

Cc1[nH]nc2c1N=C(c1ccccc1Cl)c1cc([N+](=O)[O-])ccc1N2
active: [1] 1.93 µM | [2] 30.6 µM | [14] 3.06 µM
inactive: [13] | [3] | [4] | [5] | [15] | [6] | [7] | [9] | [10] | [11] | [12]

Cc1cc(O)c2ccccc2c1O
inactive: [1] | [2] | [13] | [3] | [4] | [5] | [6] | [7] | [8] | [9] | [10] | [16] | [11] | [12]

COc1cccc(N)c1
inactive: [19] | [13] | [3] | [4] | [5] | [15] | [6] | [7] | [8] | [9] | [10] | [16] | [11] | [12] | [17]
active: [2] 13.8 µM

NNc1nc(-c2ccc([N+](=O)[O-])cc2)cs1
inactive: [1] | [3] | [4] | [5] | [15] | [6] | [7] | [8] | [9] | [10] | [16] | [12]
active: [2] 24.3 µM | [13] 17.2 µM | [14] 1.37 µM

Oc1ccc(N=Nc2ccccc2)cc1
active: [13] 6.95 µM | [14] 3.1 µM
inactive: [19] | [3] | [4] | [5] | [15] | [6] | [7] | [9] | [10] | [11] | [12]

[Cl][Au]([Cl])[Cl]
inactive: [13] | [3] | [4] | [5] | [6] | [7] | [8] | [9] | [10] | [11]
active: [19] 68.6 µM | [2] 30.6 µM

OCCCCCCCCCCCCBr
inactive: [1] | [13] | [3] | [4] | [5] | [15] | [6] | [7] | [8] | [9] | [10] | [16] | [11] | [12] | [17]
active: [14] 62.1 µM
